Compound activity (PubChem)
Compounds with a hit are over-represented: about 19% of the library has one in this group of screens.
SW480 rereplic – inducers of DNA re-replication in SW480 colon cancer cells | Potency, µM (highest dose often 46.1 µM), for the others: top-dose re-replication activation, most hits filed as activators | SW480 DNA re-replication, Hoechst DNA content imaging, 48 h | 1.8% of 340,000 active; note: potency is the fitted concentration of half-maximal effect; % of control where 0% means no effect; nearly all actives have a fitted effect of over 55% in size
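DNA re-replication was detected as more nuclei of elevated Hoechst intensity after 48 hr exposure to compound (23 nL pinned per well of 250 cells).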
TDP1 cell CPT – growth inhibition of DT40 Tdp1-/-;hTDP1 cells with camptothecin (screen for TDP1 inhibitors). chicken DT40 Tdp1-/-;hTDP1 cells + 20 nM CPT, ATP luminescence, 48 h. Potency, µM (doses to about 46.2 µM), for inactives: at the top dose activity change, negative = growth inhibition, usual class: inhibitors. 12% of 420,000 active. AID 686979; note: potency is the fitted concentration of half-maximal effect; % is set by controls: 0 for no effect and ±100 for the full control effect; nearly all actives have a fitted effect of over 55% in size
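Chicken DT40 Tdp1-/- cells stably complemented with human TDP1 were seeded at 400 cells/well in medium containing 20 nM camptothecin, exposed to pin-transferred compounds, and grown at 37 °C for at least 48 hr. Viability was read as ATP luminescence.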
MCF10A rerep – DNA re-replication induction in MCF 10a cells. MCF 10A DNA re-replication, Hoechst nuclear intensity, 48 h. Potency, µM (series often up to 46.1 µM), for inactives: at the top dose activity, positive = re-replication, most hits filed as activators. 2.9% of 350,000 active. AID 624296; note: potency is the fitted concentration of half-maximal effect; % of control where 0% means no effect; nearly all actives have a fitted effect of over 50% in size
IL1B secr inh – blocks inflammasome-driven IL-1 beta release; activity change, % at 57.5 µM; 4.7% of 360,000 active; THP-1 LPS/ATP IL-1B secretion, AlphaLISA, 16 h; stronger effect = lower value; AID 743279; in the data active = activity change below about -50%; inconclusive = mostly about -30% to -49%; note: % is set by controls: 0 for no effect and ±100 for the full control effect
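THP-1 cells pretreated 1 hr with compounds (up to 57.5 uM final), then stimulated with LPS (250 ng/mL final) plus ATP (1.25 mM final); secreted IL-1B measured by AlphaLISA after 16 hr, decreased signal indicating inhibition.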
BCR signal inh – inhibitors of chronic active B-cell receptor signaling; ABC-DLBCL IkBa-CBG/CBR reporter, luminescence ratio, 4 h; Potency, µM (titrated, usually from 46.1 µM), without a hit: at the highest dose activity change, negative = inhibition, actives largely listed as inhibitors; 0.05% of 340,000 active; AID 493014; active = well fitted inhibition curve with a large enough effect in the signal ratio, with a control signal flat, not every such curve was filed as active; inconclusive = small, poorly fitted or top-dose-only effect, or effect the other way, or a change in a side signal; the % refers to the signal ratio;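 note: potency is the fitted concentration of half-maximal effect; plate controls were basal doxycycline-induced cells for no effect and cells given 10 µM MG132 for full effect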
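TMD8 ABC-DLBCL cells carrying doxycycline-inducible green luciferase fused to IkappaBalpha plus unfused red luciferase were exposed to compounds (up to 46 uM) for 4 hrs at 37C. Activity came from the overlap-corrected green/red luminescence ratio.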
DT40 TDP1 no CPT – qHTS for Inhibitors of human tyrosyl-DNA phosphodiesterase 1 (TDP1): qHTS in cells in absence of CPT; 15% of 420,000 active; Potency, µM (highest dose often 46.2 µM), for the others: at the top dose activity change, negative = growth inhibition, hits mostly inhibitors; DT40 Tdp1-/- hTDP1 cells, no CPT, ATP luminescence, 48 h; note: potency is the fitted concentration of half-maximal effect; % is set by controls: 0 for no effect and ±100 for the full control effect; nearly all actives have a fitted effect of over 55% in size
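A cellular qHTS used chicken DT40 cells lacking endogenous Tdp1 but carrying stably transfected human TDP1. Compounds were applied without camptothecin, and cell growth kinetics were judged by ATP-dependent luminescence after ≥48 hr.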
* marks the source's active call; other numbers are inactive results. Unless noted, calls come from the whole dose curve; as a rule, active = well fitted curve in the direction sought with a large enough effect; inconclusive = small, poorly fitted or top-dose-only effect, or another doubt; inactive = no such curve, though single readings can be large; an effect the other way counts as inactive or inconclusive.

For COc1ccc(-c2nc(NC(=O)C3CC(=O)N(Cc4ccco4)C3)sc2C)cc1 (centres undefined) the results were SW480 rereplic 7%, TDP1 cell CPT 16µM*, MCF10A rerep inconclusive, IL1B secr inh -28, BCR signal inh inconclusive and DT40 TDP1 no CPT 12µM*.
For Cc1n[nH]c(=O)n1-c1ccc(OCc2ccccc2)cc1 the results were SW480 rereplic 16%, TDP1 cell CPT 0%, MCF10A rerep 4%, IL1B secr inh 6, BCR signal inh inconclusive and DT40 TDP1 no CPT -16%.
Screening O=S1(=O)CC(N2CC=CC2)CN1Cc1cn(Cc2ccc(Cl)cc2)nn1 (centres undefined) returned TDP1 cell CPT -5%, IL1B secr inh -17 and DT40 TDP1 no CPT -20%.
Screening CCCCn1c(C(C)NC(=O)COC)nc2ccccc21 (centres undefined) returned SW480 rereplic 1%, TDP1 cell CPT inconclusive, MCF10A rerep 5%, IL1B secr inh 0, BCR signal inh 12% and DT40 TDP1 no CPT inconclusive.
For COc1cc(-c2noc(C)c2C(=O)NCc2ccc(C)o2)cc(OC)c1OC the results were SW480 rereplic 3%, TDP1 cell CPT inconclusive, MCF10A rerep inconclusive, IL1B secr inh 25, BCR signal inh 3% and DT40 TDP1 no CPT inconclusive.
`Cc1cc(-c2nc3cccnc3s2)ccc1NS(=O)(=O)c1ccc2c(c1)OCCO2` gave SW480 rereplic inconclusive, TDP1 cell CPT -21%, MCF10A rerep 5.2µM*, IL1B secr inh 0, BCR signal inh inconclusive and DT40 TDP1 no CPT -26%.
CC(=O)Nc1cc(OC(C)=O)c2nonc2c1OC(C)=O was read as SW480 rereplic 2.9µM*, TDP1 cell CPT inconclusive, MCF10A rerep inconclusive, IL1B secr inh 5, BCR signal inh inconclusive and DT40 TDP1 no CPT 18µM*.
Screening Cc1cc(Nc2cccc([N+](=O)[O-])c2)c2cccc(C)c2n1 returned SW480 rereplic -6%, TDP1 cell CPT inconclusive, MCF10A rerep -1%, IL1B secr inh -95*, BCR signal inh inconclusive and DT40 TDP1 no CPT 21µM*.
`O=C(N/N=C/c1cccc2ccccc12)c1cccc(F)c1` gave SW480 rereplic -3%, TDP1 cell CPT 0%, MCF10A rerep inconclusive, IL1B secr inh -63*, BCR signal inh inconclusive and DT40 TDP1 no CPT 0%.
`COC(=O)c1ccc(C2Nc3ccc(/C(C)=N/NC(=O)C(OC)c4ccccc4)cc3C3C=CCC32)cc1` (centres undefined) gave SW480 rereplic 4%, TDP1 cell CPT 13µM*, MCF10A rerep 1%, IL1B secr inh -8, BCR signal inh -2% and DT40 TDP1 no CPT 15µM*.
`CN(c1cccc(F)c1)c1cc2c(c3c1ccn3C)C1CCC2O1` (centres undefined) gave TDP1 cell CPT 16µM*, IL1B secr inh 0 and DT40 TDP1 no CPT 16µM*.
For Cc1ccc(NC(=O)c2ccc3nc[nH]c3c2)nc1 the results were SW480 rereplic 24%, TDP1 cell CPT 23µM*, MCF10A rerep inconclusive, IL1B secr inh 8, BCR signal inh 4% and DT40 TDP1 no CPT 18µM*.
Screening CCC(C)c1ccccc1OCC(=O)Nc1ccc(S(=O)(=O)Nc2cc(C)on2)cc1 (centres undefined) returned TDP1 cell CPT -14% and DT40 TDP1 no CPT -22%.
For CCc1ccc(OCC2c3cc(OC)c(OC)cc3CCN2C(=O)COc2ccccc2)cc1 (centres undefined) the results were TDP1 cell CPT inconclusive, BCR signal inh inconclusive and DT40 TDP1 no CPT 16µM*.
For CCN(CC)S(=O)(=O)c1ccc(N2CCOCC2)c(NC(=O)c2ccccc2)c1 the results were SW480 rereplic -3%, TDP1 cell CPT inconclusive, MCF10A rerep 1%, IL1B secr inh -2, BCR signal inh -1% and DT40 TDP1 no CPT inconclusive.
For Cc1nn(CC(=O)NCCCN2CCC(Cc3ccccc3)CC2)c(=O)c2cc(-c3ccccc3)nn12 the results were SW480 rereplic inconclusive, TDP1 cell CPT 18µM*, MCF10A rerep -9%, IL1B secr inh -19, BCR signal inh -2% and DT40 TDP1 no CPT 18µM*.
For CCN(C(=O)COC(=O)c1cc([N+](=O)[O-])ccc1N1CCOCC1)c1ccccc1 the results were SW480 rereplic 7%, TDP1 cell CPT inconclusive, MCF10A rerep -4%, IL1B secr inh -1, BCR signal inh inconclusive and DT40 TDP1 no CPT 15µM*.
CCCc1nn(C)c(C(N)=O)c1[N+](=O)[O-] was read as SW480 rereplic inconclusive, TDP1 cell CPT 13%, MCF10A rerep -2%, IL1B secr inh 28, BCR signal inh inconclusive and DT40 TDP1 no CPT 2%.
`O=C(CN1CCCC1)N1c2ccccc2Sc2ccc(Cl)cc21` gave SW480 rereplic -3%, TDP1 cell CPT 10%, MCF10A rerep 3%, IL1B secr inh -20, BCR signal inh -2% and DT40 TDP1 no CPT inconclusive.
For CC(C)c1ccc(NC2=CC(=O)CC(C)(C)C2)cc1 the results were SW480 rereplic 7%, TDP1 cell CPT -4%, MCF10A rerep 15%, IL1B secr inh -11, BCR signal inh inconclusive and DT40 TDP1 no CPT -16%.
For COCCN(Cc1ccc(OC)cc1)c1c(C)nc2ccc(C(=O)NCCc3c[nH]c4ccccc34)cn12 the results were TDP1 cell CPT inconclusive, IL1B secr inh -6 and DT40 TDP1 no CPT inconclusive.
`Nn1c(SCc2ccccc2)nc2ccccc21` gave SW480 rereplic -6%, TDP1 cell CPT 2%, MCF10A rerep -6%, IL1B secr inh 1, BCR signal inh 0% and DT40 TDP1 no CPT 1%.
`CCc1ccc(NC(=O)N2CCN(Cc3cc(=O)n4nc(-c5ccccc5OC)sc4n3)CC2)cc1` gave TDP1 cell CPT inconclusive and DT40 TDP1 no CPT 15µM*.
For CC(=O)N1CCC[C@@]2(CCN(c3ccccc3)C2)C1 the results were TDP1 cell CPT -6% and DT40 TDP1 no CPT -21%.
COC(=O)c1ccc(NC(=O)CCn2cccn2)cc1 was read as TDP1 cell CPT 7% and DT40 TDP1 no CPT -5%.
